A selection: hits, their analogues and other compounds. The true share with any hit is near 9.5%.
NS1 inh: influenza NS1 inhibition; Potency, µM (series often up to 46.1 µM); 270,000 tested, 0.4% active; note: actives are rising curves; nearly all actives have a fitted effect of over 50% in size
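Read-out: OD600 growth recovery of NS1-expressing budding yeast. Cells grown overnight at 30C in -URA glucose medium, washed, resuspended and diluted 1:100 in 2% galactose assay medium, pH 6.0. Same strain lacking NS1 served as positive control.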
SARS PLpro yeast: blocks SARS-CoV papain-like protease in a yeast assay | 330,000 tested, 0.19% active | Potency, µM (highest dose often 32.9 µM), most hits filed as activators | S. cerevisiae expressing SARS-CoV PLpro, growth rescue; note: nearly all actives have a fitted effect of over 55% in size
Pf growth 96h: inhibits malaria parasite growth, 96 h | 320,000 tested, 6.9% active | AID 504834 | P. falciparum luciferase reporter growth, 96 h | Potency, µM (highest dose often 28.7 µM), usual class: inhibitors; active = well fitted inhibition curve with a large enough effect; inconclusive = small, poorly fitted or top-dose-only effect, or another doubt; inactive = no such curve, though single readings can be large or run the other way
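Parasite growth measured via integrated firefly luciferase reporter in P. falciparum. Infected erythrocytes at 2% hematocrit, 0.05% parasitemia final were treated 96 hours at 37 C under 5% CO2, and luminescence was read.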
RE007 growth inh: less growth of the S. pombe RE007 Vpr strain; 360,000 tested, 0.21% active; AID 651644; Potency, µM (series often up to 92.2 µM), usual class: inhibitors; S. pombe RE007 Vpr strain, BacTiter-Glo ATP luminescence, 24 h; active = well fitted falling curve with a large enough effect; inconclusive = small, poorly fitted or top-dose-only effect; inactive = no such curve, though single readings can be large or run the other way; note: nearly all actives have a fitted effect of over 50% in size
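Fission yeast RE007 carrying one integrated HIV-1 vpr copy, seeded at OD 0.01 in PMG+AL medium with 23 nL pinned compound. Grown 24 h at 30 degrees; viability read by BacTiter-Glo luminescence after 5 min.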
Pf growth 48h: P. falciparum growth inhibition at 48 hours (one generation); P. falciparum luciferase growth in erythrocytes, 48 h; Potency, µM (top dose mostly 28.7 µM), usual class: inhibitors; 310,000 tested, 5.9% active; active = well fitted inhibition curve with a large enough effect; inconclusive = small, poorly fitted or top-dose-only effect, or another doubt; inactive = no such curve, though single readings can be large or run the other way
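Parasite viability was followed by luminescence of a genomically integrated firefly luciferase. Cultures held 0.1% parasitemia at 2% hematocrit (final), incubated under 5% CO2 at 37 C.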
Of the large screens only hits and unclear results are named; the others gave an inactive call. Unless noted, calls come from the whole dose curve.

CC(C(=O)NC(=O)NC1CCCCC1)N1CCN(c2ccc(O)cc2)CC1 (stereo unspecified)	Pf growth 96h 17µM, Pf growth 48h inconclusive (no result: NS1 inh)
O=C(COc1ccc2ccccc2c1)N1c2ccccc2Sc2ccccc21	Pf growth 96h 13.1µM, Pf growth 48h inconclusive
CCN(CC)S(=O)(=O)c1ccc(N2CCOCC2)c(NC(=O)CC(C)(C)C)c1	Pf growth 96h inconclusive, Pf growth 48h inconclusive
O=C(Nc1c(C(=O)c2ccccc2)oc2ccccc12)c1cc(-c2ccccc2O)n[nH]1	Pf growth 96h 0.66µM, Pf growth 48h 1.5µM
COc1ccc(NS(=O)(=O)c2cccc(NC(=O)c3ccc(S(=O)(=O)N4CCCCCC4)cc3)c2)cc1	Pf growth 96h 13.1µM, Pf growth 48h inconclusive
CCCCC1(C)NC(=O)c2c(C)sc(C(=O)OCC)c2N1 (stereo unspecified)	Pf growth 96h 8.28µM, Pf growth 48h inconclusive
CCOCc1cn(CC(=O)c2ccc(Cl)cc2)c(C)nc1=N	Pf growth 48h 4.1µM (no result: Pf growth 96h)
COc1ccc2cc1Oc1ccc(cc1)C[C@H]1c3cc(c(OC)cc3CCN1C)Oc1c(OC)c(OC)cc3c1[C@@H](C2)N(C)CC3	Pf growth 96h 1.47µM, Pf growth 48h 2.33µM
C#C[C@]1(O)CCC2C3CCC4=Cc5oncc5CC4(C)C3CCC21C (stereo partly specified)	none (no result: NS1 inh, SARS PLpro yeast, Pf growth 96h, Pf growth 48h)
COCc1cn(CC[C@@H]2CC[C@@H](NC(=O)Nc3ccc4c(c3)OCO4)[C@@H](CO)O2)nn1	none (no result: NS1 inh, SARS PLpro yeast, Pf growth 96h, Pf growth 48h)
Cc1ccc(CN2C(=O)C(C)Oc3ccc(C)cc32)cc1 (stereo unspecified)	none (no result: NS1 inh, SARS PLpro yeast, Pf growth 96h, Pf growth 48h)
CC(C)CCOP(=O)(c1ccc(N(C)C)cc1)C(O)c1ccc(Cl)cc1Cl (stereo unspecified)	Pf growth 96h 9.3µM, Pf growth 48h 9.3µM
O=C1C=CC(=O)N1c1ccc(Nc2ccccc2)cc1	RE007 growth inh 11.2µM (no result: NS1 inh, SARS PLpro yeast, Pf growth 96h, Pf growth 48h)
OCC#CC[N+]1(CC#Cc2ccccc2)CCOCC1	none (no result: NS1 inh)
CCOCCCNC(=O)CN1C(=O)NC(Cc2c[nH]c3ccccc23)C1=O (stereo unspecified)	none
C#CC[N+]1(CC#Cc2cccc3ccccc23)CCOCC1	Pf growth 48h 3.7µM
CC(C)(NO)/C(=N\O)c1ccc(Cl)cc1	none
COc1cc(C(O)P(=O)(OC2CCCCC2)c2ccc(N(C)C)cc2)cc(OC)c1OC (stereo unspecified)	Pf growth 96h 13µM, Pf growth 48h inconclusive
O=c1c2c(nc3n1CCS3)c1cc(F)ccc1n2Cc1cc(=O)n2cc(Cl)ccc2n1	Pf growth 96h 1.85µM, Pf growth 48h inconclusive
COCCN(C(=O)c1cc(CN2C(=O)c3ccccc3C2=O)ccc1OC)c1c(N)n(CC(C)C)c(=O)[nH]c1=O	none (no result: NS1 inh, SARS PLpro yeast, Pf growth 96h, Pf growth 48h)
O=C(Cc1n[nH]c(=O)c2ccccc12)OCC(=O)c1ccc(OC(F)F)cc1OC(F)F	none (no result: NS1 inh)
O=C(c1cc(-c2ccccc2)nc2ccccc12)N1CCCc2ccccc21	Pf growth 96h inconclusive, Pf growth 48h 2.9µM
NC1=NC[C@H](Cc2ccc(O)cc2)N1CCc1cccc2ccccc12	Pf growth 96h 1µM, Pf growth 48h 3.3µM
O=C1c2ccccc2-c2onc3ccc(NCCCn4ccnc4)c1c23	Pf growth 96h 13µM (no result: Pf growth 48h)
CCOCc1cn(CC(=O)c2ccc([N+](=O)[O-])cc2)c(C)nc1=N	Pf growth 48h 1µM (no result: Pf growth 96h)
O=C(CSc1nc(C2CC2)nc2ccccc12)N1CCc2ccccc21	none (no result: NS1 inh, SARS PLpro yeast, Pf growth 96h, Pf growth 48h)
N=c1c2c(-c3ccccc3)c(-c3ccccc3)n(Cc3ccco3)c2ncn1CCCO	Pf growth 96h 13µM, Pf growth 48h inconclusive
COc1ccc(-c2oc3ccc(-c4cc(OC)c(OC)c(OC)c4)cc3c2-c2ccc(OC)nc2)cc1	Pf growth 96h 3.29µM, Pf growth 48h inconclusive
N/C(=N\OS(=O)(=O)c1ccccc1)c1ccncc1	Pf growth 96h 8.28µM, Pf growth 48h inconclusive
Cc1cc(-c2ccc(N=Nc3c(S(=O)(=O)O)cc4cc(S(=O)(=O)O)cc(N)c4c3O)c(C)c2)ccc1N=Nc1c(S(=O)(=O)O)cc2cc(S(=O)(=O)O)cc(N)c2c1O	Pf growth 96h 9.5µM, Pf growth 48h 6.6µM (no result: NS1 inh, RE007 growth inh)
Cn1c(CNC(=O)c2ccc3c(c2)OCO3)nnc1SCC(=O)Nc1ccc(F)cc1F	none
COc1ccc(NS(=O)(=O)c2ccc(N3CCOCC3)c(NC(=O)c3ccc(OC)cc3)c2)cc1	NS1 inh inconclusive, Pf growth 96h 11.7µM (no result: RE007 growth inh)
COc1ccc(NC(=S)NCCCCCC(=O)C[N+](=O)[O-])cc1	Pf growth 96h inconclusive, Pf growth 48h inconclusive (no result: NS1 inh)
O=C(c1cccc(S(=O)(=O)N2CCc3ccccc3C2)c1)N1CCN(c2ccccc2)CC1	NS1 inh inconclusive, Pf growth 96h inconclusive
Cc1ccc(-c2cc(C(F)F)n3ncc(C(=O)N4CCCc5ccccc54)c3n2)cc1	Pf growth 48h inconclusive
CN(C)c1ccc(P(=O)(OCc2ccccc2)C(O)c2ccc(Cl)cc2)cc1 (stereo unspecified)	Pf growth 96h inconclusive, Pf growth 48h inconclusive
COc1ccc(NS(=O)(=O)c2ccc(N3CCOCC3)c(N)c2)cc1	none (no result: NS1 inh)
CCOP(=O)(OCC)C(NC(=O)Nc1ccc(Cl)c(Cl)c1)c1ccccc1 (stereo unspecified)	Pf growth 96h inconclusive
COc1cccc(C(=O)NC2CC3CCCC(C2)N3S(=O)(=O)c2ccccc2)c1 (stereo unspecified)	Pf growth 96h inconclusive, Pf growth 48h inconclusive
COc1ccc2[nH]c(=O)c(CN(C(=O)C(C)C)c3ccccc3OC)cc2c1	none
CN1CCC(Oc2ccccc2Sc2ccccc2)CC1	Pf growth 96h 13µM, Pf growth 48h inconclusive
N/C(=N\OS(=O)(=O)c1ccccc1)c1cccnc1	none
Cc1cccc(N2C(=O)C=CC2=O)c1	RE007 growth inh 8.91µM (no result: NS1 inh, SARS PLpro yeast, Pf growth 96h, Pf growth 48h)
O=c1[nH]c2nc(Br)[nH]c(=O)c2[nH]1	none (no result: NS1 inh, SARS PLpro yeast, Pf growth 96h, Pf growth 48h)
C#CC[N+]1(CC#Cc2ccccc2)CCCC1	Pf growth 48h 3.3µM
CCOc1ccc(NC(=O)C2(c3ccc(OC)c(OC)c3)CCCC2)cc1	Pf growth 96h 1.65µM, Pf growth 48h inconclusive (no result: RE007 growth inh)
CC(C)[C@H](NC(=O)[C@@H]1Cc2c([nH]c3ccccc23)C2c3ccccc3C(=O)N21)C(=O)N1CCC[C@@H]1C(=O)O (stereo partly specified)	Pf growth 96h 15µM
Cc1ccc(C(=O)c2oc3ccccc3c2NC(=O)c2cc(-c3ccccc3O)n[nH]2)cc1	Pf growth 96h 0.59µM, Pf growth 48h 1.5µM
COc1ccc(-c2cc(C(=O)Nc3cc(S(=O)(=O)N4CCOCC4)ccc3N3CCOCC3)c3ccccc3n2)cc1	Pf growth 96h inconclusive, Pf growth 48h inconclusive
CCCC(c1nnnn1CC(=O)OCC)N(Cc1cc2c(C)cc(C)cc2[nH]c1=O)C1CCCC1 (stereo unspecified)	Pf growth 48h 13.1µM (no result: Pf growth 96h)
COc1ccc(-c2cc(C(F)(F)F)nc(N3CCN(Cc4ccccc4)CC3)n2)cc1OC	Pf growth 48h 10.4µM
NC(=O)c1cc(N2C(=O)C=CC2=O)ccc1Cl	Pf growth 48h 2.3µM

Source: PubChem BioAssay (National Center for Advancing Translational Sciences (NCATS))
